Molecular target: AMP-activated protein kinase, AMPK (Homo sapiens) (UniProt P54646+O43741+P54619+Q9UGJ0+Q9Y478+Q13131+Q9UGI9)
Assay: AMP-dependent Kinase enzyme assay. An in vitro enzyme assay that detects ADP turnover that is directly proportional to AMPK activity. This uses naive AMPK that is activated during the assay with MK-8722
Format: functional
Design: scale not given: direction of the effect not stated beside the values
Conditions: 30 µM

First: CCOc1ccc(Cl)cc1CCNC(=O)c1ccc(=O)n(C)c1
Second: CC(Oc1cccc(Cl)c1)C(=O)Nc1cnn(CCN(C)C)c1 (stereo not given)
The Percent Effect of the first is higher: 7.18% for the first, -7.28% for the second.

Going from `COc1ccc(CCN2CCCC(n3cncn3)C2)cc1` (stereo not given) to `CSc1ccc(C(=O)C2CCCN(C(=O)CCn3cnnn3)C2)cc1` (stereo not given), the Percent Effect rises from 0.286% to 10.2%.

Going from `CC(C)(CNC(=O)c1ccco1)NC(=O)OC(C)(C)C` to `CN(CC(=O)NC(C)(C)C)Cc1cccc2c1OCCO2`, the Percent Effect falls from -6.6% to -9.42%.

First: Cc1cnccc1CNCc1ccc(OC23CCCN(CC2)C3)cc1 (stereo not given)
Second: COc1ncccc1CNCc1cnc(N2CCOCC2)nc1
The Percent Effect of the first is lower: -10.2% for the first, -1.53% for the second.

Going from `CN(C)C(=O)c1ccccc1NC(=O)N[C@@H]1c2ccccc2C[C@@H]1O` to `CS(=O)(=O)c1ccccc1NC(=O)N[C@@H]1c2ccccc2C[C@@H]1O`, the Percent Effect rises from 3.27% to 6.87%.

First: CC(C)(CN1CCC2(CCNCC2)CC1)N1CCOCC1
Second: CC1(c2ncc(CN3CCSCC3)cn2)CCCCO1 (stereo not given)
The Percent Effect of the first is higher: 0.354% for the first, -1.61% for the second.

Compared with `Cc1occc1C(=O)Nc1ccc(C(=O)NC[C@H]2CCCN2)cc1`, `CC(NCc1cccc(NC(=O)C2CCCCC2)c1)c1cnn(C)c1` (stereo not given) is higher in Percent Effect: -9.02% for the first, 4.61% for the second.

Going from `COc1nc2c(cc1C(=O)NC(C)Cc1cnccn1)CCC2` (stereo not given) to `COc1c(C)cnc(CN2CCCC2c2noc(C)n2)c1C` (stereo not given), the Percent Effect falls from -1.98% to -12%.

Compared with `CCN(C)S(=O)(=O)N1CCC(C(O)c2ccc(F)cc2)CC1` (stereo not given), `CCC(c1ccc(F)cc1)S(=O)(=O)CCO` (stereo not given) is higher in Percent Effect: -1.14% for the first, 0.117% for the second.

First: O=C(NCc1ccc(-n2cncn2)nc1)c1cc(Cl)ccn1
Second: CC(C)c1cc(NC(=O)Cn2cnc3ccccc3c2=O)[nH]n1
The Percent Effect of the first is lower: -4.58% for the first, 6.52% for the second.

Going from `CCSc1cc(C(=O)N(CC(F)F)C(C)C)ccn1` to `CC(C)Oc1ccccc1CNC(=O)N(C)CC(F)F`, the Percent Effect falls from 2.16% to 1.53%.

First: Nc1ccc(C(=O)N2CCC(Oc3cccc(C(F)(F)F)c3)CC2)cn1
Second: COc1ccccc1OC1CCN(C(=O)c2cnc(C)s2)CC1
The Percent Effect of the first is higher: 6.7% for the first, 3.19% for the second.

Compared with `COCCN1C(=O)[C@H]2CC[C@@H]1CN(S(=O)(=O)c1cccc(Cl)c1)C2`, `CC(C)C(C(N)=O)c1cccc(Cl)c1` (stereo not given) is lower in Percent Effect: 27.4% for the first, -2.67% for the second.

First: CC(CN1CCOCC1)n1cncc1-c1cnn(Cc2ccccc2)c1 (stereo not given)
Second: CC(Cn1cncc1-c1cnn(Cc2ccccc2)c1)N1CCCCC1 (stereo not given)
The Percent Effect of the first is lower: 2.92% for the first, 7.07% for the second.

Compared with `CC(C)(C)C(NC(=O)CCS(C)(=O)=O)c1ccc(F)cc1F` (stereo not given), `CC(C)(C)CN(CCC#N)C(=O)c1cccc(CC#N)c1` is higher in Percent Effect: 0.0332% for the first, 4.84% for the second.

Compared with `CCn1cc(CNCCNc2ncc(Cl)cc2Cl)cn1`, `Cc1ccc(NC(=O)NCCn2cnc(C)c(C)c2=O)cc1F` is lower in Percent Effect: 4.84% for the first, 1.89% for the second.

Compared with `CN(C)C(C(=O)N1CCN(CCn2cccc2)CC1)c1ccc(F)cc1` (stereo not given), `Nc1nccc(N2CCC(c3cc(Cc4ccccc4)n[nH]3)CC2)n1` is higher in Percent Effect: -8.31% for the first, 4.14% for the second.

Compared with `CC(C)CNC(=O)Nc1cccc(OCC#N)c1`, `Cc1cc(C)n(CCN(C)c2ccc(-c3nc(C4CC4)no3)cn2)n1` is higher in Percent Effect: 2% for the first, 5.62% for the second.

First: CN(C)S(=O)(=O)NC1CCCc2c1cnn2-c1ccc(C(C)(C)C)cc1 (stereo not given)
Second: Fc1ccccc1CN1CCC[C@H](Cn2nnc(-c3cccs3)n2)C1
The Percent Effect of the first is higher: 88.7% for the first, 4.46% for the second.

Going from `COc1ccccc1OCc1nc2cc3c(cc2c(=O)o1)OCCCO3` to `CC(C)c1nc(C2CCCN2CCN2CCCCC2)no1` (stereo not given), the Percent Effect rises from -8.93% to -7.59%.

Source: ChEMBL document CHEMBL3988442, “University of Dundee, Small-Polar-MMV Screening Library” (2021)
